High-throughput results from PubChem.
This excerpt belongs to a sample that is enriched for hits.
HT1080 IDH1KD tx – qHTS for induction of synthetic lethality in tumor cells producing 2HG: qHTS for the HT-1080-IDH1KD cell line. Potency, µM (highest dose often 46.1 µM), inactives show at the highest dose activity, negative = toxicity, hits mostly cytotoxic. HT-1080 IDH1 knockdown viability, ATP luminescence, 48 h. actives 2% (n = 360,000). AID 686971, 2013;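 note: potency is the fitted concentration of half-maximal effect; 0% = DMSO wells and -100% = cell-free medium wells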
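% activity derives from luminescence (CellTiter-Glo), normalised to DMSO and no-cell wells. HT-1080-IDH1KD cells, 750/well, had 48 h compound exposure at 37 °C.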
TDP1 cell CPT – qHTS for Inhibitors of human tyrosyl-DNA phosphodiesterase 1 (TDP1): qHTS in cells in presence of CPT | chicken DT40 Tdp1-/-;hTDP1 cells + 20 nM CPT, ATP luminescence, 48 h | Potency, µM (series often up to 46.2 µM), inactives show at the highest dose activity change, negative = growth inhibition, usual class: inhibitors | actives 12% (n = 420,000); note: potency is the fitted concentration of half-maximal effect; nearly all actives have a fitted effect of over 55% in size
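Cell growth measured by CellTiter-Glo luminescence after a minimum 48 h, 37 C compound exposure with 20 nM CPT in Tdp1-knockout DT40 cells stably expressing hTDP1, seeded 400/well; qHTS titration format.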
DT40 TDP1 no CPT – qHTS for Inhibitors of human tyrosyl-DNA phosphodiesterase 1 (TDP1): qHTS in cells in absence of CPT | AID 686978, 2013 | Potency, µM (doses to about 46.2 µM), for inactives: at the top dose activity change, negative = growth inhibition, hits mostly inhibitors | DT40 Tdp1-/- hTDP1 cells, no CPT, ATP luminescence, 48 h | actives 15% (n = 420,000); note: potency is the fitted concentration of half-maximal effect; nearly all actives have a fitted effect of over 55% in size
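Growth of hTDP1-complemented DT40 Tdp1-knockout cells is measured by ATP luminescence after at least 48 hr compound exposure at 37 °C, with DMSO substituting for the 20 nM CPT used in the parallel screen.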
HT1080NT lethal – qHTS for induction of synthetic lethality in tumor cells producing 2HG: qHTS for the HT-1080-NT fibrosarcoma cell line. HT-1080-NT fibrosarcoma viability, CellTiter-Glo ATP luminescence, 48 h. Potency, µM (highest dose often 46.1 µM), without a hit: top-dose activity, negative = less viability, usual class: cytotoxic. actives 1.6% (n = 360,000);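 note: NT is the 2HG producing partner of a matched IDH1 knockdown line; potency is the fitted concentration of half-maximal effect; 0% = DMSO-treated cells and -100% = media-only wells without cells; nearly all actives have a fitted effect of over 55% in size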
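Viability by CellTiter-Glo luminescence after 48 h compound exposure at 37C of HT-1080-NT cells (750/well, RPMI, 5% FBS). % activity scaled between DMSO wells and medium-only wells, then curve-fitted and categorized by curve class.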
12-LOX inh – Primary qHTS assay for inhibitors of human arachidonate 12S-lipoxygenase (ALOX12): Round 2; Polyunsaturated fatty acid lipoxygenase ALOX12 (Homo sapiens), P18054; purified 12hLO, xylenol orange hydroperoxide absorbance; Potency, µM (doses to about 108 µM), inactives show at the highest dose activity change, negative = inhibition, actives largely listed as inhibitors; actives 1.1% (n = 580,000); note: potency is the fitted concentration of half-maximal effect
Target sequence (P18054 whole entry, looked up): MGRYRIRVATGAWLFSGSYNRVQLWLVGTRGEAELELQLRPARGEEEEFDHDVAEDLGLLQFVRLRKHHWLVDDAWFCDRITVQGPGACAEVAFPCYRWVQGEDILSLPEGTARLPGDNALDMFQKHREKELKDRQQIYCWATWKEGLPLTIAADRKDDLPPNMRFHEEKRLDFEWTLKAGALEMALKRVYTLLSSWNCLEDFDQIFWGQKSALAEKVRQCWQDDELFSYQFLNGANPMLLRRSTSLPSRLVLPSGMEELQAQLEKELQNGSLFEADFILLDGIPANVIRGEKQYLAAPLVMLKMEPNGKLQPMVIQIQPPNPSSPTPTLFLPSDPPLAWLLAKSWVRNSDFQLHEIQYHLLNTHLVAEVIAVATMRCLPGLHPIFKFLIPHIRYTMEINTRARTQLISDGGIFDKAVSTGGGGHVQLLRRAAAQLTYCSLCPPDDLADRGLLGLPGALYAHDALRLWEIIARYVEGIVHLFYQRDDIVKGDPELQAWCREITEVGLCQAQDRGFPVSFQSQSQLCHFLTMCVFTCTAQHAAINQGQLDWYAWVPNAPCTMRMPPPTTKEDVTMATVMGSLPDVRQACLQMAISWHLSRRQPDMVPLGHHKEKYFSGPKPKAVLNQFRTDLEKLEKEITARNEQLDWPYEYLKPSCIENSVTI
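Purified human 12hLO at 150 nM in 25 mM Hepes, 0.01% Triton X-100, pH 7.0, preincubated 15 min at room temperature with compound. Reaction started with 40 uM arachidonic acid, 30 min at room temperature. Hydroperoxide measured by Fe-xylenol orange, 573/405 nm absorbance ratio.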
IL1B secr inh – qHTS for Inhibitors of Inflammasome Signaling: IL-1-beta AlphaLISA Primary Screen; THP-1 LPS/ATP IL-1B secretion, AlphaLISA, 16 h; stronger effect = lower value; activity change, % at 57.5 µM; actives 4.7% (n = 360,000); in the data active = activity change below about -50%; inconclusive = mostly about -30% to -49%
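Secreted IL-1B measured by AlphaLISA bead assay after 16 h compound exposure of THP-1 cells; compounds (final up to 57.5 uM) added 1 h before LPS (250 ng/mL) and ATP (1.25 mM) stimulation; lower signal means less secretion.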
The depositor's hits bear a star; i = inactive; ? = inconclusive; . = no result shown; [ ] = dose if it differs, or a comment. Unless noted, calls come from the whole dose curve; as a rule, active = well fitted curve in the direction sought with a large enough effect; inconclusive = small, poorly fitted or top-dose-only effect, or another doubt; inactive = no such curve, though single readings can be large; an effect the other way counts as inactive or inconclusive. Unless noted, % is set by controls: 0 for no effect and ±100 for the full control effect.

SMILES	HT1080 IDH1KD tx	TDP1 cell CPT	DT40 TDP1 no CPT	HT1080NT lethal	12-LOX inh	IL1B secr inh
CC(=O)c1cccc(NC(=O)c2ccc(Cn3cnc4ccccc4c3=O)cc2)c1	.	.	.	.	2%	.
O=C1Nc2ccccc2O[C@H]2C[C@@H]1N(Cc1ccc3ccccc3n1)C2	.	.	.	.	63%[176 µM]	.
CCCCN(C)S(=O)(=O)c1ccc2c(c1)c(=O)n(CC(=O)N1CCCCCC1)c(=O)n2C	.	.	.	.	-5%	.
O=C(C[C@@H]1C/C=C\C[C@@H](Cc2ccc(F)cc2)C(=O)OCCNC1=O)NCCO	0%	7%	-16%	0%	3%	10
Cc1c(C(=O)NCc2ccoc2)oc2ccc3c(c12)C(=O)CC(C)(C)O3	?	15µM*	?	0%	87%	-52*
O=S(=O)(Nc1nc2ccccc2s1)c1cnc(Cl)c(Br)c1	2%	23µM*	?	-13%	-15%	15
COc1cc(C(=O)N2CCCC(C)(C(=O)NS(=O)(=O)C3CC3)C2)cc(OC)c1OC (stereo unspecified)	12%	1.6µM*	0.92µM*	19%	2%	-16
CC1CCC(NC(=O)c2cc(=O)[nH]c3ccccc23)CC1 (stereo unspecified)	.	.	.	.	27%	.
COc1ccc2cc(C#N)c(SCC(=O)N3CC(=O)Nc4ccccc43)nc2c1	-8%	0%	-7%	0%	.	-10
O=C(Nc1ccccc1)[C@@H]1CC=C[C@@H]2CCN(Cc3ccc(Cl)c(Cl)c3)C(=O)[C@@H]21	?	?	18µM*	?	3%	?
CCOc1ccc(CN(C)c2nc(-c3cccnc3)nc3ccccc23)cc1OC	?	13µM*	?	-30%	1%	-93*
COc1cc(OC)c2c(-c3cccc(-c4ccc(NC(C)=O)cc4)c3)cc(=O)oc2c1	0.92µM*	4.1µM*	5.8µM*	0.52µM*	-4%	84
CCCCNc1c(-c2ccc(OC)c(SC3CCCCC3)c2)nc2cc(C)ccn12	?	21µM*	15µM*	18µM*	?	-86*
Fc1cccc2sc(Nc3nc4cc5c(cc4s3)OCO5)nc12	?	21µM*	?	?	-23%	12
COCCNc1cc(-c2ccccc2C(F)(F)F)ncn1	.	-18%	-23%	.	?	.
CC1CC(C)CN(C2CCCCC2NS(=O)(=O)c2ccc(Cl)cc2)C1 (stereo unspecified)	-10%	?	23µM*	-4%	1%	45
O=C(NCC(=O)N1CCN(c2ccccc2O)CC1)c1ccc2c(c1)OCO2	-1%	-11%	4%	-4%	32µM*	?
Cc1ccc(N2C(=O)Nc3ccc(Br)cc3C2(O)C(=O)NCCN(C)C)cc1C (stereo unspecified)	9%	10%	2%	19%	18%	16
O=C(c1ccc(Br)o1)N1CCN(c2ccc3nnc(-c4ccc(F)cc4)n3n2)CC1	-1%	?	18µM*	-12%	55%	-3
Cc1csc(N=Nc2ccc(N(C)C)cc2)[n+]1[O-]	?	10µM*	9.2µM*	?	99%	-80*
CCc1noc(-c2cccn3c(CNC(=O)Cc4ccc(F)cc4)nnc23)n1	.	.	.	.	93%	.
O=C(Nc1ccccc1F)c1cccc2c(Cl)cccc12	.	.	.	.	-8%	.
CCCCC(=O)N/N=C/c1ccc(-c2ccc([N+](=O)[O-])cc2)o1	-5%	?	16µM*	-9%	-10%	-21
C[C@H](c1ccccc1)N1C[C@H](COCc2ccccc2)Oc2cc(N3CC[C@H](O)C3)ccc2S1(=O)=O	?	?	?	?	-25%	-5
COc1ccccc1CNC(=O)c1cc2sccc2n1Cc1ccc(F)cc1	.	21µM*	23µM*	.	-18%	.
SMILES	HT1080 IDH1KD tx	TDP1 cell CPT	DT40 TDP1 no CPT	HT1080NT lethal	12-LOX inh	IL1B secr inh
c1ccc(CC2=NOC3(CCN(CC4CCCCC4)CC3)C2)cc1	.	.	.	.	-2%[6.33 µM]	.
CCN(CC)c1ccc(S(=O)(=O)N2CCCCC2)cc1NC(=O)C1CCC1	1%	18µM*	?	0%	-14%	-18
CCN(CC)S(=O)(=O)c1ccc(C(=O)NCCSc2c(-c3ccc(OC)cc3)[nH]c3ccccc23)cc1	.	7.3µM*	3.7µM*	.	10%	.
CCn1c(-c2ccc(C(C)(C)C)cc2)n[nH]c1=S	-25%	15µM*	8.2µM*	-11%	16µM*	-4
CN(C)/C=C/C(=O)c1cccc(Cl)c1	2%	-18%	-25%	0%	-9%	?
CC1CCc2c(sc3nnn(Cc4ccc(F)cc4)c(=O)c23)C1 (stereo unspecified)	.	3.3µM*	26µM*	.	-18%	.
COc1cc(/C=C2/C(=O)c3cccc([N+](=O)[O-])c3C2=O)c(Br)cc1O	18µM*	6.5µM*	5.2µM*	?	18µM*	33
COCCOC1CCN(C(=O)c2cc(COc3ccc(F)cc3F)on2)CC1	2%	-15%	-13%	1%	i	-12
COc1ccccc1OCC(=O)O	-1%	-1%	-7%	-3%	-14%	-11
CC(=O)N1CCN(C(=O)c2cc3ccccc3[nH]2)CC1	.	.	.	.	5%	.
O=C(c1cocn1)N1CCNc2cnc(Nc3cccc(C(F)(F)F)c3)nc2C1	.	.	.	.	-2%[176 µM]	.
